29 compounds from PubChem BioAssay (NCATS) can be followed below.

“And” between values parts separate entries of the source, which are not always exact repeats. Equal values may be shown once. Results filed as inconclusive are left out. A number with no mark means an inactive call. The source made the active and inactive calls. The call rests on the fitted dose curve; in most records, active means well fitted curve in the direction sought with a large enough effect; inconclusive means small, poorly fitted or top-dose-only effect, or another doubt; inactive means no such curve, though single readings can be large; an effect the other way counts as inactive or inconclusive.

The nature of test [1]: Viability qHTS for spleen associated tyrosine kinase inhibitor (SYKi) drug resistant MV4-11 cells (AID 1963824). Further: nearly all actives have a fitted effect of over 35% in size. The method in brief: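 SYK-inhibitor-resistant MV4-11 AML cells were seeded at 500 per well onto compound and cultured 72 hours (37 °C, 5% CO2). CellTiter-Glo was then added, and after 10 min at room temperature, luminescence gave viability.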
The nature of test [2]: Cellular viability qHTS for adrenocortical cancer (ACC) cell line SW-13 (AID 1963989). Further: nearly all actives have a fitted effect of over 65% in size.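 On activity (max response): cells grown in serum-free medium with ITS supplement; on the % scale 0 is the no-effect control and ±100 the full control effect.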 Conditions: SW-13 ACC cells viability, CellTiter-Glo, 48 h; activity (max response): hits give low values. The essentials:
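Here, serum-free SW-13 cultures were dosed up to 46 uM. Following 48 h, ATP-dependent luminescence (CellTiter-Glo) reported viable cells, and logistic modeling produced IC50 values.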

Test [3] is described as follows: Cellular viability qHTS for adrenocortical cancer (ACC) cell line NCI-H295R (AID 1963990). Further: nearly all actives have a fitted effect of over 60% in size. The method in brief:
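Viability of NCI-H295R after 48 h of treatment (final up to 46 uM) measured through cellular ATP luminescence.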
Potency means the concentration at half of the fitted maximal effect.

Regarding `C[C@H]1C[C@H](O)c2ccsc2S1(=O)=O`, the Potency result in test [1] and in test [3] was “inactive” each time. Besides, in test [2], the activity (max response) was 10.4%.

For the compound `C=CCSCC1Nc2cc(Cl)c(S(N)(=O)=O)cc2S(=O)(=O)N1` (configuration not stated), the Potency in test [1] is 10.6 µM (active). Also, in test [2], the activity (max response) was 6.34%. In addition, the Potency entry in test [3] was “inactive”.

Take `COc1nc(N)nc2c1ncn2C1OC(CO)C(O)C1O` (configuration not stated): the Potency entry in test [1] and in test [3] was “inactive” throughout. In addition, in test [2], the activity (max response) was 12%.

With `COc1ccc([C@@H]2CC(=O)c3c(O)cc(O[C@@H]4O[C@H](CO[C@@H]5O[C@@H](C)[C@H](O)[C@@H](O)[C@H]5O)[C@@H](O)[C@H](O)[C@H]4O)cc3O2)cc1O`, in test [1], the Potency is 8.33 µM (active). For the same compound, in test [2], the activity (max response) is 3.7%. In test [3], the Potency entry is “inactive”.

`NC[C@H]1O[C@H](O[C@H]2[C@H](O)[C@@H](O[C@H]3O[C@H](CO)[C@@H](O)[C@H](N)[C@H]3O)[C@H](N)C[C@@H]2N)[C@H](N)C[C@@H]1O`: the Potency in test [1] is 18.6 µM (active). Besides, the activity (max response) in test [2] was 4.38%. Besides, the Potency entry in test [3] is “inactive”.

With `C[C@]12CCC(=O)C=C1C=C[C@@H]1[C@@H]2CC[C@@]2(C)[C@H]1CC[C@@]21CCC(=O)O1`, the Potency result in test [1] and in test [3] was “inactive” in each case. Further, the activity (max response) in test [2] was 8.87%.

Consider `COc1cc(N)c(Cl)cc1C(=O)NC1CCN(CCCOc2ccc(F)cc2)CC1OC` (configuration not stated), for which the Potency in test [1] is 23.7 µM (active). Further, in test [2], the activity (max response) is -12.2%. Besides, in test [3], the Potency result was “inactive”.

In the case of `COc1ccc2nc(SCc3ncc(C)c(OC)c3C)[nH]c2c1`, the Potency entry in test [1] and in test [3] was “inactive” in each case. The activity (max response) in test [2] is 3.67%.

As for `O=C1c2ccccc2CCc2ccccc21`, the Potency result in test [1] and in test [3] was “inactive” in each case. Further, the activity (max response) in test [2] was 4.16%.

`NS(=O)(=O)c1ccc(Cc2c(-c3cccc(-c4ccccc4)c3)nn(-c3nc(C(=O)O)cs3)c2CC2CC2)cc1`: the Potency in test [1] is 10.5 µM (active); in test [2], 31.6 µM (active); in test [3], 28.2 µM (active).

Consider `NC(CC1c2ccccc2Oc2ccccc21)(C(=O)O)C1CC1C(=O)O` (configuration not stated), for which the Potency result in test [1] and in test [3] was “inactive” each time. For the same compound, the activity (max response) in test [2] was 1.03%.

Turning to `CCCCCN(CCCCC)C(=O)C(CCC(=O)O)NC(=O)c1ccc(Cl)c(Cl)c1` (configuration not stated), the Potency result in test [1] and in test [3] was “inactive” throughout. In addition, the activity (max response) in test [2] was 5.36%.

For `Cc1onc(-c2ccccc2)c1-c1ccc(S(N)(=O)=O)cc1`, in test [1], the Potency is 14.8 µM (active). Further, in test [2], the activity (max response) was -10.6% and -23.5%. Further, the Potency result in test [3] is “inactive”.

For the compound `COc1ccc(Cl)c(Nc2nc3ccccc3nc2NS(=O)(=O)c2cccc(NC(=O)C(C)(C)N)c2)c1`, the figures for the Potency in test [1], in test [2] and in test [3] were 8.2 µM (active), 25.1 µM (active) and 20 µM (active), respectively.

As to `COc1cc(NC(C)CCCN)c2ncccc2c1` (configuration not stated), the figures for the Potency in test [1], in test [2] and in test [3] were 5.31 µM (active), 4.61 µM (active) and 8.2 µM (active), respectively.

As for `CC(C)(C)NCC(O)COc1ccccc1OCC1CCCO1` (configuration not stated), in test [1], the Potency was 0.015 µM (active). The activity (max response) in test [2] was -5.68%. Also, the Potency result in test [3] was “inactive”.

With `CC1CC(OC(=O)c2ccccc2O)CC(C)(C)C1` (configuration not stated), the Potency result in test [1] and in test [3] was “inactive” each time. The activity (max response) in test [2] was 10.4%.

As to `CC1(C)O[C@@H]2C[C@H]3[C@@H]4CCC5=CC(=O)C=C[C@]5(C)[C@@]4(F)[C@@H](O)C[C@]3(C)[C@]2(C(=O)CO)O1`, the Potency in test [1] was 10.6 µM (active). In addition, in test [2], the activity (max response) is 4.2% and -2%. In addition, the Potency entry in test [3] is “inactive”.

`Nc1ncnc2c1ncn2[C@@H]1O[C@H](CO)C[C@H]1O`: the Potency entry in test [1] is “inactive”. In test [2], the activity (max response) was -9.5%. For the same compound, the Potency in test [3] was 15.8 µM (active).

Regarding `CC(C)(C)C(O)/C=C/c1ccc2c(c1)OCO2` (configuration not stated), the Potency result in test [1] and in test [3] was “inactive” in each case. For the same compound, the activity (max response) in test [2] was -8.69%.

As for `CC1(C)CC[C@]2(C(=O)O)CC[C@]3(C)C(=CC[C@@H]4[C@@]5(C)C[C@@H](O)[C@H](O)C(C)(C)[C@@H]5CC[C@]43C)[C@@H]2C1`, in test [1], the Potency is 18.6 µM (active). Moreover, the activity (max response) in test [2] was -1.16%. Besides, the Potency result in test [3] was “inactive”.

Consider `Cc1c(N(C)C)c(=O)n(-c2ccccc2)n1C`, for which the Potency entry in test [1] and in test [3] was “inactive” each time. In addition, in test [2], the activity (max response) is 10.1%.

In the case of `CC(/C=C1\SC(=S)N(CC(=O)O)C1=O)=C\c1ccccc1`, the Potency entry in test [1] and in test [3] was “inactive” each time. Further, in test [2], the activity (max response) was 4.22%.

Consider `COc1ccc2[nH]c(C(=O)N3CCC(CC(C)(C)O)CC3)cc2c1`, for which the Potency in test [1] is 18.6 µM (active). The activity (max response) in test [2] was -4.14%. The Potency result in test [3] is “inactive”.

Regarding `CN(C)CCC[C@@]1(c2ccc(F)cc2)OCc2cc(C#N)ccc21`, the Potency in test [1] was 8.41 µM (active). In addition, in test [2], the activity (max response) was -9.39%. For the same compound, in test [3], the Potency result is “inactive”.

For the compound `Cc1cc(Oc2ccc3nc(COc4ccc(CC5SC(=O)NC5=O)cc4)n(C)c3c2)cc(C)c1N` (configuration not stated), in test [1], the Potency was 16.6 µM (active). Moreover, the activity (max response) in test [2] was -6.08%. Besides, in test [3], the Potency result was “inactive”.

`CCCCCN=C(N)N/N=C/c1c[nH]c2ccc(OC)cc12`: the Potency in test [1] is 2.66 µM (active); in test [2] it was 13 µM (active); in test [3], 23.1 µM (active).

For the compound `COc1cc(O)cc(O)c1`, the Potency result in test [1] and in test [3] was “inactive” each time. In addition, the activity (max response) in test [2] is -2.38%.

Take `COc1cc2c(cc1OC)CN(C(=O)[C@H](C)N[C@@H](CCc1ccccc1)C(=O)O)[C@H](C(=O)O)C2`: the Potency entry in test [1] and in test [3] was “inactive” in each case. For the same compound, the activity (max response) in test [2] was 4.46%.
